Most compounds without a hit are left out; they make up all but 4.2% or so of the library.
TIM10 inh – inhibits growth of TIM10 yeast strain; S. cerevisiae TIM10 strain growth, BacTiter-Glo luminescence, 24 h; inhibition, % at 10 µM; 330,000 tested, 1.4% active; AID 463195;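 active = inhibition of 40% or more at the single tested concentration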;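 note: wild-type TIM10 isogenic control strain grown at permissive 25 °C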
V-ATPase pHluor – yeast V-ATPase proton transport regulation by pHLuorin | S. cerevisiae, pHLuorin cytosolic pH fluorescence | response, % at 10 µM | 350,000 tested, 0.37% active; in the data active = response mostly above about 7.3%, no sharp cut-off; inactive = mostly below about 5.4%; note: actives read high
tim23-1 inh – growth inhibitors of tim23-1 mutant yeast. S. cerevisiae tim23-1 growth, BacTiter-Glo luminescence, 24 h. inhibition, % at 20 µM. 330,000 tested, 1.3% active. AID 463212;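 active = growth inhibition of the mutant yeast at or above 50%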;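 note: temperature-sensitive mutant grown at 25 °C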
NALP1 yeast inh – blocks the NALP1 inflammasome reconstituted in yeast; S. cerevisiae NALP1/ASC/caspase-1 growth, X-gal OD620, 72 h; inhibition, % at 10 µM; 280,000 tested, 0.61% active; AID 2071; in the data active = inhibition mostly above about 24%, no sharp cut-off; inactive = mostly below about 32%
tim10-1 inh – inhibits growth of tim10-1 mutant yeast | S. cerevisiae tim10-1 ts strain growth, BacTiter-Glo, 24 h | inhibition, % at 20 µM | 330,000 tested, 2.2% active | AID 463190;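 active = inhibition of at least 40%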;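 note: mutant grown at 25 °C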
NLRP3 yeast inh – inhibitors of NALP3 inflammasome in yeast. Yeast reconstituted NLRP3/ASC/caspase-1, beta-gal luminescence, 24 h. 330,000 tested, 0.39% active. inhibition, % at 10 µM;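 active = inhibition of 50% or more; inactive = inhibition below 50%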
tim10-1 confirm – tim10-1 yeast growth inhibition, confirmed | shares compounds with tim10-1 inh | S. cerevisiae tim10-1 ts strain growth, BacTiter-Glo, 24 h | inhibition, % at 20 µM | 7,400 tested, 56% active;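 active = inhibition of yeast growth at or above a set limit in either of two repeat tests at 20 µM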;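 note: tim10-1 mutant grown at permissive 25 °C to find synthetic lethal compounds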
Numbers stand for hits; . = inactive; / = no result shown.

SMILES | TIM10 inh | V-ATPase pHluor | tim23-1 inh | NALP1 yeast inh | tim10-1 inh | NLRP3 yeast inh | tim10-1 confirm
O=C(Nc1ccc(OC(F)F)cc1)c1cc(S(=O)(=O)N2CCCCC2)ccc1N1CCOCC1 | . | . | . | / | . | . | /
CCCn1c(=O)n(C)c(=O)c2c(SC(C)C(=O)NCC3CCCO3)nc(CC(C)C)nc21 (configuration not stated) | . | . | . | / | . | . | /
Cc1ccc(C)c(N2CCN(C(=O)c3cc4ccccn4n3)CC2)c1 | . | . | . | . | 41 | . | 35
O=C(CCl)N(O)c1ccc(C=Cc2ccccc2)cc1 | / | . | / | / | / | / | /
Cc1ccc(NC(=O)C2=C(O)CCn3c2nc2ccccc23)cc1 | . | . | . | . | 43.4 | . | .
CC(C)C(=O)Nc1ccc(-c2nc3ccccc3c(=O)o2)cc1 | . | . | . | . | 56 | . | 41
CN1CC(c2ccccn2)C2(SC(=S)N(Cc3ccccc3)C2=O)C12C(=O)Nc1ccccc12 (configuration not stated) | . | . | . | . | . | . | /
Cc1sc(C(C2C(=O)CC(C)(C)CC2=O)C2C(=O)CC(C)(C)CC2=O)cc1[N+](=O)[O-] | . | . | . | . | 44 | . | 41
CCOc1ccc2cc(C#N)c(SCC(=O)N3CCOCC3)nc2c1 | . | . | . | . | 43.3 | . | .
Oc1c(Cl)cc(Cl)cc1/C=C/c1ccc2cccc(O)c2n1 | . | . | . | . | 43 | . | 33
COc1cc(Br)c(/C=C/c2ccc3cccc(O)c3n2)cc1OC | . | . | . | . | . | . | /
Cc1cc(C(=O)N/N=C/c2ccc([N+](=O)[O-])cc2)c2ccccc2n1 | . | . | . | . | . | . | /
COc1ccccc1-c1noc(CCC(=O)Nc2cc(C(F)(F)F)ccc2Cl)n1 | . | . | . | . | 43 | . | .
O=C(Nc1nc(N2C(=O)c3ccccc3C2=O)n(-c2ccccc2)n1)c1ccccc1 | . | . | . | . | . | . | /
c1ccc(Nc2nc(-c3cccnc3)cs2)nc1 | . | . | . | . | . | . | /
O=C(CCCOc1ccccc1)Nc1cccc(S(=O)(=O)N2CCCCCC2)c1 | . | . | . | / | . | . | /
O=S(=O)(Nc1cccc2cccnc12)c1ccc(S(=O)(=O)N2CCCC2)cc1 | . | . | . | . | 50.2 | . | 39.2
COC(=O)c1ccc(NC(=O)Cn2nc(C(=O)Nc3ccc(C)cc3)ccc2=O)cc1 | . | . | . | . | . | . | /
Clc1ccc2ccc3cccnc3c2n1 | . | . | . | . | . | . | /
Cc1sc2nc(SCC(=O)NCc3ccco3)n(C)c(=O)c2c1C | . | . | . | . | . | . | /
CCC(=O)N1CCN(c2ccc(NC(=O)c3ccc(N4CCCC4)c([N+](=O)[O-])c3)cc2)CC1 | . | . | . | . | . | . | /
O=c1oc2cc(O)c(Cl)cc2c2ccccc12 | . | . | . | . | . | . | /
N=c1n(Cc2ccc(Cl)cc2)c2ccccc2n1CC(O)COc1ccccc1 (configuration not stated) | . | . | . | . | . | . | /
Cc1ccccc1-c1nc(CS(=O)CC(=O)NCCc2ccc(Cl)cc2)c(C)o1 (configuration not stated) | . | . | . | . | 44.0 | . | .
Cc1cccc(C)c1OC(=O)CCN1C(=O)C2C3C=CC(C4CC34)C2C1=O (configuration not stated) | . | . | . | . | 41 | . | .
SMILES | TIM10 inh | V-ATPase pHluor | tim23-1 inh | NALP1 yeast inh | tim10-1 inh | NLRP3 yeast inh | tim10-1 confirm
CC(C(=O)NCc1ccc(Cl)cc1)n1cccc1C(=O)c1ccccc1 (configuration not stated) | . | . | . | . | 41.0 | . | .
O=C(N/N=C/C=C/c1ccc([N+](=O)[O-])cc1)C1COc2ccccc2O1 (configuration not stated) | . | . | . | . | 51 | . | 37
Cc1cc(C)cc(N=Cc2[nH]c3ccc(Br)c(Cl)c3c2O)c1 | / | . | / | . | / | / | /
NC(=O)NOCc1ccccc1F | . | . | . | . | . | . | /
Cc1ccc(NC(=O)C(C)OC(=O)c2ccc(NC(=O)CC#N)cc2)cc1S(=O)(=O)N1CCOCC1 (configuration not stated) | . | . | . | / | . | . | /
Cc1cc(C)nc(NC(=S)NC(=O)c2ccccc2F)n1 | . | . | . | / | . | . | /
CCS(=O)(=O)N1Cc2ccccc2CC1C(=O)Nc1ccc(F)cc1 (configuration not stated) | . | . | . | / | . | . | /
Cc1ccc2c3c(cccc13)-c1ccccc1C2=O | . | . | . | . | . | . | /
Cc1ccccc1NC(=O)/C=C/c1cccs1 | . | . | . | . | . | . | /
O=C(c1ccc(-c2cccc(C(F)(F)F)c2)o1)N1CCCCCCC1 | . | . | . | / | 41 | . | 30
CC(C)Cc1nc(SCC(=O)N2CCCC2)c2c(=O)n(C)c(=O)n(C)c2n1 | . | . | . | . | . | . | /
S=c1nc(-c2ccccc2)[nH]c2ccc(Br)cc12 | . | . | . | . | 43 | . | .
C=CCn1c(O)c(C2=c3ccccc3=NC2=O)sc1=Nc1ccc(O)cc1 | . | . | . | . | 63.0 | . | .
C=CCSc1nc2c(c(C3CC=CCC3)c1C#N)CCC2 (configuration not stated) | . | . | . | . | 41 | . | 60
NS(=O)(=O)c1ccc(CCNC(=O)c2ccc(S(=O)(=O)N3CCCCC3)cc2)cc1 | . | . | . | . | . | . | /
O=C(c1cc2ccccc2o1)N1CCN(S(=O)(=O)c2ccccc2)CC1 | . | . | . | / | 42.9 | . | .
Cc1ccccc1NC(=S)N(Cc1ccccn1)Cc1ccccc1Cl | . | . | . | . | 45 | . | 34
COCCNC(=O)CN(Cc1ccc(F)cc1)C(=O)CCC(=O)Nc1nccs1 | . | . | . | . | . | . | /
Cc1cccc(CC(=O)N2CCCC2)c1 | . | . | . | / | . | . | /
Cc1ccc(N=c2c([N+](=O)[O-])nn(-c3ccccc3)n2O)c(C)c1 | . | . | . | . | 47 | . | 42
CC(C)N1C(=O)C(Cc2nc3ccccc3c(=O)n2-c2ccccc2)c2ccccc21 (configuration not stated) | . | . | . | . | . | . | /
O=C(NN1CC(C(=O)OCc2ccc(Cl)cc2Cl)CC1=O)c1ccccc1 (configuration not stated) | . | . | . | . | . | . | /
CCC(=O)Nc1nc2ccc3nc(C)sc3c2s1 | . | . | . | / | 48.4 | . | .
CC(C)C(=O)N1CCN(c2ccccc2NC(=O)c2ccc([N+](=O)[O-])o2)CC1 | . | . | . | . | 59 | . | 56
N=c1n(Cc2ccccc2)c2ccccc2n1CC(O)COc1ccc(Cl)cc1Cl (configuration not stated) | . | . | . | . | 40 | . | .
CC(=O)NN1C(=O)/C(=C/c2ccc(C(C)C)cc2)SC1=S | . | . | . | . | 42 | . | 39
COc1ccc(-c2cc(C(=O)O)c3c(C)nn(-c4ccccn4)c3n2)cc1 | . | / | . | . | . | . | /
CC(NC(=O)c1ccccc1)C(=O)NNC(=O)c1ccccc1Cl (configuration not stated) | . | . | . | / | . | . | /
CCOc1ccc(C(c2c(C)[nH][nH]c2=O)c2c(C)[nH][nH]c2=O)cc1OC | . | . | . | . | 42 | . | .
Cc1ccc(Cl)cc1NC(=O)COC(=O)CSc1ccccc1 | . | . | . | / | . | . | /

Assay outcomes from PubChem BioAssay.
